This is an account of results in PubChem BioAssay.

The inhibition is the relative decrease from the control value, in per cent.

Where “and” joins values, the source holds several entries; their conditions need not be identical. Equal entries are not always repeated. A structure can be active in one record and inactive in another. Calls of active or inactive are those of the source.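 How the source made its calls, unless noted: active means thallium flux through the channel raised or lowered by more than 3 SD from vehicle-only wells, actives on both sides; inactive means the rest.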

Test [1] is described as follows: Wnt pathway potentiators raising nuclear beta-catenin – imaging, WNT3A-conditioned medium, mouse C2C12, NPC library, primary screen (AID 1117326; in the data active means nuclear beta-catenin stimulation mostly above about 4.2%, no sharp cut-off; inactive means mostly below about 10%). The settings on record: stronger effect = higher value.
Test [2] can be described thus: stimulators of insulin release from INS-1E, primary screen, cell-based, 5 mM glucose, NPC library (AID 1117329;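 active means compound raises insulin release from rat beta cells at 5 mM glucose, no numeric limit stated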). The settings on record: rat INS-1E insulin secretion, at 10 µM, stronger effect = higher value.
A short description of test [3]: growth inhibition of GSK3B-pretreated HCT116 cells – cell-based, CellTiter-Glo, 0.2 to 20 µM (AID 1117336;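 active means compounds lowering colon cancer cell viability after pretreatment blocking the GSK3B kinase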). The settings on record: HCT116 viability after GSK3B inhibitor, at 20 µM, stronger effect = higher value.
Test [4] can be described thus: inhibition of endothelial tube formation, primary screen, imaging, VEGF stimulated, CD31 staining, tube area, NPC library (AID 1117340;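 active means compound that reduces growth-factor-driven endothelial tube area in a mixed cell culture, no cutoff stated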). The settings on record: VEGF-stimulated ADSC/ECFC co-culture, at 10 µM, stronger effect = higher value.
Test [5] is described as follows: GLP1 release stimulators, primary, NCI-H716, NPC library (AID 1117341;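 active means compound raises GLP1 secretion from the human gut endocrine cells, with no numeric limit stated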). The settings on record: NCI-H716 cells, at 10 µM, stronger effect = higher value.
Test [6] is described as follows: HCT116 colon cancer cell growth inhibition, primary screen, CellTiter-Glo luminescence, NPC library (AID 1117342;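 active means compounds that lower survival of HCT116 colon cancer cells in the luminescence readout, no numeric limit stated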). The settings on record: at 20 µM (top of the series). Background: Cellular ATP, detected with luciferase, serves as a proxy for viable cell number.
The nature of test [7]: reduced SW480 viability measured with CellTiter-Glo, NPC library, primary (AID 1117343;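 active means compounds that lower viability of the colon cancer cells in the luminescence readout, with no numeric limit stated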). The settings on record: CellTiter-Glo luminescence; at 20 µM (top of the series).
Test [8] can be described thus: NPC library primary testing for decreased DLD-1 cell viability via CellTiter-Glo (AID 1117346;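 active means compounds that lower survival of DLD-1 colon cancer cells in the luminescence readout, no cutoff given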). The settings on record: DLD-1 viability, CellTiter-Glo luminescence; at 20 µM (top of the series).
The target of test [9] is 6-phosphogluconate dehydrogenase, decarboxylating (Homo sapiens) (UniProt P52209). Put plainly: inhibition of human phosphogluconate dehydrogenase – biochemical, recombinant enzyme, NADPH absorbance, primary screen (AID 1159550;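 active means at least 20% inhibition of 6-phosphogluconate dehydrogenase activity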). The settings on record: recombinant 6PGD, NADPH absorbance 341 nm; at 10 µM; stronger effect = higher value.
Test [10] in a line: EMT-state selective cytotoxicity in co-culture – imaging, PC-3E GFP, TEM4-18 mCherry, primary screen (AID 1345086;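 active means compounds killing one labelled cell type while sparing the other, by normalised counts and ratio limits, not self-fluorescent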;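 on all read-outs here: cells exposed to compound for 72 h before imaging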;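 on red/green cell ratio (normalised): normalised mesenchymal count divided by normalised epithelial count so high means epithelial killing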). The settings on record: PC-3E GFP / TEM4-18 mCherry co-culture, imaging cell counts, at 1 µM; for red/green cell ratio (normalised): actives lie on both sides, counts scaled to control wells, 1 = unselective.
A short description of test [11]: MELAS cybrid and Rieske KO viability enhancers – cell-based, MELAS cybrids, Rieske KO mouse fibroblasts, CellTiter-Glo, primary screen (AID 1508586;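 active means mean z-score across replicates of 1.96 or higher in either the MELAS or the Rieske mutant cell line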;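 further: z relative to plate mean and SD of compound and empty wells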). The settings on record: low glucose.
Test [12] has as its target NAD(+) hydrolase SARM1 (Homo sapiens) (UniProt Q6SZW1). Put plainly: blocking NAD cleavage by SARM1 SAM-TIR – cell lysate, NAD-Glo luminescence (AID 1508614;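 active means compound whose remaining NAD level is above about 45 nM, limit read from the data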). The settings on record: SAM-TIR HEK293T lysate NADase, at 1 µM, stronger effect = higher value.
Test [13] addresses Mitogen-activated protein kinase 7 (Homo sapiens) (UniProt Q13164). Put plainly: Gal4-ERK5 driven luciferase induction – cell-based, HTS, primary screen (AID 1508626;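 active means luciferase signal above three times the same-plate solvent-only control wells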;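 further: luciferase driven by Gal4-ERK5 fusion binding five Gal4 sites before minimal TATA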). The settings on record: HeLa Gal4-ERK5 transactivation, 18 h, at 5 µM, stronger effect = higher value.
A short description of test [14]: modulation of C. elegans fzo-1 (AID 1259413; call rule not given here;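 further: fzo-1 mutant C. elegans worms in liquid wells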). The settings on record: C. elegans fzo-1 modulator screen, mean read-out; stronger effect = higher value.
The next test relates to F380Y. Put plainly: BK channel mutant inhibitors and activators – cell-based, U2OS BacMam, thallium flux, beta subunits, selectivity assay, profiling panel (AID 1259406).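 Further: initial slope of Thallos dye fluorescence rise after thallium is added; log ratio against the mean of 0.3% DMSO vehicle wells on the same plate.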 The settings on record: U2OS BacMam BK variants, at 30 µM.
In a further test the test system is F380Y/beta1. The description is as above. The settings on record: U2OS BacMam BK variants, at 30 µM.
Another test has as its system F380Y/beta2Delta. The test is described as above. The settings on record: U2OS BacMam BK variants, at 30 µM.
In the next test the test system is F380Y/beta4. Described as above. The settings on record: U2OS BacMam BK variants, at 30 µM.
The target of test [15] is Calcium-activated potassium channel subunit alpha-1 (Homo sapiens) + Leucine-rich repeat-containing protein 26 (Homo sapiens) (UniProt Q12791+Q2I0M4). Described as above. The settings on record: U2OS BacMam BK variants, F380Y/Slo1WT/gamma1, at 30 µM.
Where [16] appears, read: measured here: epithelial PC-3E GFP cell survival.
Where [17] appears, read: measured here: mesenchymal TEM4-18 mCherry cell survival.
Where [18] appears, read: MELAS cybrid survival, CellTiter-Glo 48 h, stronger effect = higher value.
Setting [19] is: Rieske KO mouse fibroblast survival, CellTiter-Glo 72 h.

Sequence of NAD(+) hydrolase SARM1 (Homo sapiens) (Q6SZW1 whole entry, looked up, the tested form may be a part): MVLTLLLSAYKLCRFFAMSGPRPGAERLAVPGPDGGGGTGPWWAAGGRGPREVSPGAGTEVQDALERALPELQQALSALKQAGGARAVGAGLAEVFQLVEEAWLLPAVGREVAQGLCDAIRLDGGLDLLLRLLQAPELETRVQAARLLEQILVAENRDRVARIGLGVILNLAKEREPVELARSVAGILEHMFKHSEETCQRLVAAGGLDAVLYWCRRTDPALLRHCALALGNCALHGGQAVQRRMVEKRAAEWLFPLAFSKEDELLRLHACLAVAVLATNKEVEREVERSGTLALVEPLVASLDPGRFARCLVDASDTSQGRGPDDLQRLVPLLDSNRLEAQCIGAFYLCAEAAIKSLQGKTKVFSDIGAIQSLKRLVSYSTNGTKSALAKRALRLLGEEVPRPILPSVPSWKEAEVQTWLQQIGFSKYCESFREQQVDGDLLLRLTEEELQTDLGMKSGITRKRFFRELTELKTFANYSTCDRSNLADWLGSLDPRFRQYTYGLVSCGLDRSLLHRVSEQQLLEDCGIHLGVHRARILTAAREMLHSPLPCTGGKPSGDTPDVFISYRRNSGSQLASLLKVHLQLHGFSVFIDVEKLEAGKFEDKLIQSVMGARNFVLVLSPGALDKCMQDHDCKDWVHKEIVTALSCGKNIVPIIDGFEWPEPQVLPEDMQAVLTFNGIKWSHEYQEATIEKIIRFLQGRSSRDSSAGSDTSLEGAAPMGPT
Sequence of Mitogen-activated protein kinase 7 (Homo sapiens) (Q13164 whole entry, looked up, the tested form may be a part): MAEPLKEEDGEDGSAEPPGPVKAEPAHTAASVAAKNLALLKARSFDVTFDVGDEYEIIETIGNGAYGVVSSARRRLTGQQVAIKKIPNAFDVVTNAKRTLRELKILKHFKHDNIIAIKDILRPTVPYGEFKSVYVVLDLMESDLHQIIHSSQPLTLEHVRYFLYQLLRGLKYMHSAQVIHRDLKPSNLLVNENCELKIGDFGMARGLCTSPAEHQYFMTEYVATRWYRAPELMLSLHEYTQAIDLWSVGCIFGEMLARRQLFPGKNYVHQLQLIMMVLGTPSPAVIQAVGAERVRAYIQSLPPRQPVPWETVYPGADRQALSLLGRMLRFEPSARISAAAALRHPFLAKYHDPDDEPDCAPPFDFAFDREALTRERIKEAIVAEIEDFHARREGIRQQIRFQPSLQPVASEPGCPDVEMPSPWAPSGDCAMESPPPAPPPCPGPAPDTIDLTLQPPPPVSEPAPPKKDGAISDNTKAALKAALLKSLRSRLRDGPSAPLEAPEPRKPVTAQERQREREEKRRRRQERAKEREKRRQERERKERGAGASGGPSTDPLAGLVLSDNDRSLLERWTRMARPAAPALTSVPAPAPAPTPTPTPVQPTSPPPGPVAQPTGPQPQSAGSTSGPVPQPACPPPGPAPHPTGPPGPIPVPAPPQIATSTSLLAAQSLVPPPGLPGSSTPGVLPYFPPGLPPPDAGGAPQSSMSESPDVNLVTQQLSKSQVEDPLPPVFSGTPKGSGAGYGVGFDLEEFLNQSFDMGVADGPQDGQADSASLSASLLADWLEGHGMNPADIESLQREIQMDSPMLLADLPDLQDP
Sequence of 6-phosphogluconate dehydrogenase, decarboxylating (Homo sapiens) (P52209 whole entry, looked up): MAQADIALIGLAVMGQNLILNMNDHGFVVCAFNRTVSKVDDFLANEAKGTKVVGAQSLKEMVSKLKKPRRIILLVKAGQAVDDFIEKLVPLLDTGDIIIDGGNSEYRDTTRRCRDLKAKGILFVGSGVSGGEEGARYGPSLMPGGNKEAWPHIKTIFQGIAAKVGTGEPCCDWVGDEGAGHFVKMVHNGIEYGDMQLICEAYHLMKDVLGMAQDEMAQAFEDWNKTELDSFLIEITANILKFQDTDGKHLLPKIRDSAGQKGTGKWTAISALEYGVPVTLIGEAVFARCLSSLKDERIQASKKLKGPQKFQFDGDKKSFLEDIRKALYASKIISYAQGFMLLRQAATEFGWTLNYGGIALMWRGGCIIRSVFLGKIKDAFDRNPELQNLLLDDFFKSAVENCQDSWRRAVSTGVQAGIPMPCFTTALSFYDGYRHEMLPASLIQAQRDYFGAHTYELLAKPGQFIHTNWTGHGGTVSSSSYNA
Sequence of Calcium-activated potassium channel subunit alpha-1 (Homo sapiens) + Leucine-rich repeat-containing protein 26 (Homo sapiens) (Q2I0M4 whole entry, looked up, one chain of several): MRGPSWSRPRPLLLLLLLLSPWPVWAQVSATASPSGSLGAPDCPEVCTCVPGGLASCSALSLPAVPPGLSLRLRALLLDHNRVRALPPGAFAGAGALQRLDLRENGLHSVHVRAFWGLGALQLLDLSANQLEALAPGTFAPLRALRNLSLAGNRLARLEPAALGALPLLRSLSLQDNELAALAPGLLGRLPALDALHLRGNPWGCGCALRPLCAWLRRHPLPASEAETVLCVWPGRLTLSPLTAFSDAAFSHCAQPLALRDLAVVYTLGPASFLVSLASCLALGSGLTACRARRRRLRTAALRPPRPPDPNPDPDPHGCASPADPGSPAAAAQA

Take `N=C(N)c1ccc(OCCCCCOc2ccc(C(=N)N)cc2)cc1`: the nuclear beta-catenin stimulation in [1] (at 10 µM) is -0.7% (inactive); in [1] (stimulation, at 2 µM), 1.1%. Also, the insulin secretion stimulation in test [2] is 2.3% (inactive). Also, the viability decrease in test [3] was 0.4% (inactive). Further, in [4], the tube area decrease is 43.4% (active). Besides, the GLP1 secretion stimulation in test [5] was -3.5% (inactive). Also, in test [6], the inhibition of viability is 12.5% (inactive). The viability decrease (inhibition) is 60.9% (active) in test [7] and 55.1% (active) in [8]. Also, the inhibition in [9] is 12.1% (inactive). For the same compound, in test [10], the red/green cell ratio (normalised) is 0.75 (inactive). Besides, the normalised cell number in test [10] (setting [16]) is 1.05; in test [10] (setting [17]), 0.79. In addition, the z-score in test [11] (setting [18]) is 6.07 (active) and -3.61 (inactive) and 2.69 (active); in [11] (setting [19]), 6.42 and -2.57 and -1.21. Moreover, the remaining NAD in test [12] is 10 nM (inactive).

On to `c1ccc([C@H]2CN3CCSC3=N2)cc1`, for which the nuclear beta-catenin stimulation in test [1] (at 10 µM) was -0.8% (inactive); in test [1] (stimulation, at 2 µM), -0.5%. Further, the insulin secretion stimulation in [2] is 0.8% (inactive). Further, the viability decrease in [3] is -1.75% (inactive). For the same compound, in test [4], the tube area decrease was 2.3% (inactive). In [5], the GLP1 secretion stimulation was -1.2% (inactive). The inhibition of viability in [6] was -2.5% (inactive). Besides, the viability decrease (inhibition) was -10.8% (inactive) in test [7] and -6.9% (inactive) in [8]. Further, the inhibition in [9] was -3.99% (inactive). Besides, the z-score in test [11] (setting [18]) was -0.321 (inactive) and -0.38 (inactive); in test [11] (setting [19]), -0.0854 and -1.67. Further, in test [12], the remaining NAD was 10 nM (inactive). Further, in test [13], the luciferase signal is 44 AU (inactive).

Turning to `CCOC(=O)c1ccc(OCCN2C[C@H](O)[C@@H](O)[C@H](O)[C@H]2CO)cc1`, the nuclear beta-catenin stimulation in test [1] (at 10 µM) is 1.7% (inactive); in test [1] (stimulation, at 2 µM) it was 0.9%. In test [2], the insulin secretion stimulation is 0.1% (inactive). The viability decrease in test [3] is -17.2% (inactive). Besides, the tube area decrease in test [4] is 10.1% (inactive). Besides, the GLP1 secretion stimulation in test [5] is -1% (inactive). In test [6], the inhibition of viability was -40.4% (inactive). For the same compound, the viability decrease (inhibition) in test [7] was -62.9% (inactive); in test [8], -12.5% (inactive).

Take `CC[C@H](C)C(=O)O[C@H]1C[C@@H](C)C=C2C=C[C@H](C)[C@H](CC[C@@H]3C[C@@H](O)CC(=O)O3)[C@H]21`: the nuclear beta-catenin stimulation is 13.1% (inactive) in [1] (at 10 µM) and 4.2% in test [1] (stimulation, at 2 µM). For the same compound, the insulin secretion stimulation in test [2] was 6.6% (inactive). For the same compound, in test [3], the viability decrease is 69.3% (active). Besides, the tube area decrease in [4] is 95.5% (active). Moreover, the GLP1 secretion stimulation in test [5] is 25% (active). Moreover, in [6], the inhibition of viability was 56.9% (active). The figures for the viability decrease (inhibition) in test [7] and in test [8] were 87% (active) and 36.2% (inactive), respectively. In test [9], the inhibition was -1.21% (inactive). For the same compound, in test [14], the mean signal is 253 (inactive). In [10], the red/green cell ratio (normalised) was 0.98 (inactive). For the same compound, the normalised cell number in test [10] (setting [16]) was determined as 1.39; in test [10] (setting [17]), 1.37. Also, the z-score was -0.236 and -1.19 (inactive) in test [11] (setting [18]); 2.23 and -0.0427 in [11] (setting [19]). Also, in [12], the remaining NAD was 10 nM (inactive). For the same compound, the luciferase signal in [13] is 60 AU (inactive). In addition, the log fold change Tl+ flux with F380Y was 0.184 (active); with F380Y/beta1, 0.00194 (inactive); with F380Y/beta2Delta, 0.0899 (active); in the test on F380Y/beta4 it was -0.0805 (inactive); in [15] it was 0.025 (inactive).

As for `Clc1cccc(Cl)c1NC1=NCCN1`, the nuclear beta-catenin stimulation in test [1] (at 10 µM) is 0.7% (inactive); in [1] (stimulation, at 2 µM), 0.7%. Also, the insulin secretion stimulation in test [2] is 1.9% (inactive). Moreover, the viability decrease in test [3] was -10.4% (inactive). For the same compound, in [4], the tube area decrease was -5.1% (inactive). Besides, the GLP1 secretion stimulation in test [5] is 1% (inactive). Moreover, in test [6], the inhibition of viability is -0.6% (inactive). The viability decrease (inhibition) in test [7] is -15.3% (inactive); in test [8], -4.9% (inactive). Besides, the inhibition in [9] was 13.3% (inactive). The mean signal in [14] was 231 (inactive). In addition, the red/green cell ratio (normalised) in test [10] is 1.14 (inactive). Moreover, the normalised cell number in test [10] (setting [16]) was 1.33; in test [10] (setting [17]) it was 1.52. The z-score in [11] (setting [18]) is -0.353 (inactive) and 0.0276 (inactive) and 0.719 (inactive); in test [11] (setting [19]) it was 0.516 and -0.377 and -0.412. The remaining NAD in [12] was 10 nM (inactive). Besides, the luciferase signal in test [13] was 64 AU (inactive). In addition, the log fold change Tl+ flux in the test on F380Y is 0.0065 (inactive); in the test on F380Y/beta1, 0.0554 (inactive); with F380Y/beta2Delta, 0.0431 (inactive); in the test on F380Y/beta4 it was -0.00138 (inactive); in [15], 0.0127 (inactive).
